Compound activity (PubChem)
NS1 inh – qHTS Assay for Inhibitors of Influenza NS1 Protein Function | actives 0.4% (n = 270,000) | AID 2326, 2010 | Potency, µM (highest dose often 46.1 µM), without a hit: at the top dose activity, positive = more growth; calls by dose curve; also: potency is read from the fitted curve at half-maximal effect; actives are rising curves; nearly all actives have a fitted effect of over 50% in size
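Read-out: OD600 growth recovery of NS1-expressing budding yeast. Cells grown overnight at 30C in -URA glucose medium, washed, resuspended and diluted 1:100 in 2% galactose assay medium, pH 6.0. Same strain lacking NS1 served as positive control.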
Cycloheximide cs – Cycloheximide Counterscreen for Small Molecule Inhibitors of Shiga Toxin; cell reporter, cycloheximide protein synthesis inhibition counterscreen; max response, %; actives 12% (n = 300,000); in the data active = max response mostly above about 13%, no sharp cut-off; inactive = mostly below about 14%; also: read at 38.3 µM for the half of the compounds with a filed dose; 0% is about no effect
Shiga inhibitor – A qHTS for Small Molecule Inhibitors of Shiga Toxin; Vero cells, Shiga toxin protein synthesis inhibition reporter; inhibition, % at 38.7 µM; actives 9.2% (n = 290,000); in the data active = inhibition mostly above about 28%, no sharp cut-off; inactive = mostly below about 43%; also: 0% is about no effect
Pf growth 96h – Primary qHTS for delayed death inhibitors of the malarial parasite plastid, 96 hour incubation; P. falciparum luciferase reporter growth, 96 h; Potency, µM (doses to about 28.7 µM), without a hit: top-dose activity change, negative = inhibition, most hits filed as inhibitors; actives 6.9% (n = 320,000); also: potency is read from the fitted curve at half-maximal effect; % is scaled to controls: 0 for no effect and ±100 for the full control effect
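Readout is luminescence from an integrated firefly luciferase in P. falciparum. Red cells, 2% hematocrit and 0.05% parasitemia final, were cultured with compound through two parasite generations (96 hours) at 37 C, 5% CO2.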
Sm TGR inh – qHTS Assay for the Inhibitors of Schistosoma Mansoni Peroxiredoxins | Schistosoma mansoni thioredoxin glutathione reductase (TGR), Q962Y6 | purified TGR, DTNB reduction, TNB absorbance 405 nm | Potency, µM (top dose mostly 114 µM), without a hit: at the top dose activity change, negative = inhibition, actives largely listed as inhibitors | actives 3% (n = 360,000) | AID 485364, 2010; also: potency is read from the fitted curve at half-maximal effect; % is scaled to controls: 0 for no effect and ±100 for the full control effect; nearly all actives have a fitted effect of over 60% in size
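Kinetic colorimetric format: TGR-catalysed, NADPH-driven DTNB reduction monitored via TNB absorbance. Enzyme dispensed at 20 nM; compound exposure 15 min at room temperature before reaction start.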
Pf growth 48h – Primary qHTS for delayed death inhibitors of the malarial parasite plastid, 48 hour incubation; P. falciparum luciferase growth in erythrocytes, 48 h; Potency, µM (highest dose often 28.7 µM), for the others: at the highest dose activity change, negative = inhibition, actives largely listed as inhibitors; actives 5.9% (n = 310,000); AID 504832, 2011; also: potency is read from the fitted curve at half-maximal effect; % is scaled to controls: 0 for no effect and ±100 for the full control effect
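Here the parasites carry a stable luciferase gene and grow inside erythrocytes in Albumax-based RPMI medium with compound for one erythrocytic cycle. Activity is scored as loss of luminescent signal.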
* hit, by the source's call; u = inconclusive; x = no result shown; [ ] = another dose, or the depositor's remark. Sampled rows, rich in hits. Any-hit rate of the full collection: about 21%. Unless noted, calls follow the shape of the dose curve; as a rule, active = well fitted curve in the direction sought with a large enough effect; inconclusive = small, poorly fitted or top-dose-only effect, or another doubt; inactive = no such curve, though single readings can be large; an effect the other way counts as inactive or inconclusive.

SMILES	NS1 inh	Cycloheximide cs	Shiga inhibitor	Pf growth 96h	Sm TGR inh	Pf growth 48h
CCc1cc(C(c2ccc(OC)c(OC)c2)N2CCOCC2)c(NC(=O)c2ccccc2)s1 (centres undefined)	16%	2	-19	u	2.5µM*	u
CC1CC(C)(C)NC(=S)N1CCCC(=O)NCc1ccccc1 (centres undefined)	x	5	15	u	3%	6%
Cc1cc(C)c2[nH]c(=O)c(CN(Cc3ccc4c(c3)OCO4)Cc3nnnn3C3CCCC3)cc2c1	20%	-3	4	0%	5%	12µM*
CC(=O)Nc1ccc(NC(=O)C/C(C)=N/NC(N)=S)cc1	x	-2	23	1.9µM*	-9%	u
COc1ccc(CCNC(=O)c2cc(C(=O)c3cc(C)ccc3O)cn(CCc3ccc(OC)cc3)c2=O)cc1	u	0	13	3.3µM*	0%	6.6µM*
O=C(Nc1ccc(O)c2c(=O)cc(-c3ccccc3Cl)oc12)c1ccc(Br)cc1	x	-2	-5	x	x	x
CC(C)Oc1ccc(N2CC(C(=O)NC3=NCCS3)CC2=O)cc1 (centres undefined)	-4%	-3	-5	u	11%	15%
O=C(Nc1ccccc1N1CCN(C(=O)c2ccc(Cl)cc2)CC1)c1ccc(Br)cc1	14%	1	-6	u	3%	x
Cc1cccc(NC(=O)C[n+]2cccc(C)c2)c1	4%	-1	x	0.66µM*	-11%	u
CC(=O)c1cccc(OCC(=O)N2CCCc3ccccc32)c1	-1%	23*	32	1%	-34%	-14%
O=c1[nH]c(CCl)nc2cc(-c3ccc(F)cc3)sc12	-55%	11	56	u	11µM*	u
Cc1nnc2sc(SCC(=O)Nc3nccs3)nn2c1=O	u	2	-1	1.7µM*	u	u
Cc1cc(Br)c(S(=O)(=O)NCc2cccnc2)cc1C	1%	-1	-25	0%	28%	-8%
CN(C)/C=C/C(=O)c1ccc(OCCN(C)c2ccccn2)cc1	-60%	-3	-3	-18%	-3%	12%[0.00184 µM]
NC(=O)c1nsc(C(=O)N(c2ccc(Cl)cc2)C(C(=O)NCC2CCCO2)c2cccs2)c1N (centres undefined)	-2%	-1	21	5%	0%	u
Cc1c(OC(C)C(=O)NCc2cccnc2)ccc2c3c(c(=O)oc12)CCCC3 (centres undefined)	-48%	-2	-12	12µM*	9%	-16%
CC(C)COC(=O)CCNc1n[nH]c(=O)[nH]c1=O	19%	-1	1	9.3µM*	3%	0%
Cc1ccc2c(c1)cc1c(=O)n(Cc3cccc(Cl)c3)nc(C)n12	x	x	x	x	-12%	x
Cc1cccc(C)c1NC(=O)CSc1nnc([C@H](C)NC(=O)OC(C)(C)C)o1	-5%	0	16	1%[5.75 µM]	2%	-11%
Cc1ccc(-c2nnc(NC(=O)Cc3ccc(F)cc3)o2)c(C)c1	-5%	-3	-4	u	2%	-12%
COc1ccc(C(=O)N2CCN(CCCc3ccccc3)CC2)cc1OC	0%	-3	-5	u	-22%	-11%
CC1CCN(C(=O)c2cc3ccccc3o2)CC1	-8%	56*	76*	u	0%	110%
COc1ccccc1Nc1nnc(SCC2CCCCO2)s1 (centres undefined)	x	26*	51	-60%	8%	195%
CN(C)CCCN(Cc1ccccc1)C(=S)Nc1ccc(OC(F)F)cc1	-5%	-2	-19	u	-18%	u
Cc1noc(-c2ccc(-c3noc(-c4ccccc4)n3)cc2)n1	x	x	x	x	-1%	x
SMILES	NS1 inh	Cycloheximide cs	Shiga inhibitor	Pf growth 96h	Sm TGR inh	Pf growth 48h
ClC(/C=N/n1cnnc1)=C/c1ccccc1	-8%	1	6	12µM*	u	12µM*
C/C(=N/O)c1ccc2c(c1)OCCOCCOc1cc(/C(C)=N/O)ccc1OCCOCCO2	-4%	-1	-6	13µM*	-7%	u
CCOc1ccc(NC(=S)N2CCC(C(N)=O)CC2)cc1	6%	-1	-7	3%	6%	10%
O=C(CCl)N(Cc1ccccc1)c1ccccc1	x	26*	6	u	5µM*	10µM*
CC(C)=C[C@H]1[C@@H](COC(=O)c2cc3c(cc2Cl)OCO3)C1(C)C	6%	x	x	x	x	x
CCC(C(=O)NCCC1=CCCCC1)n1nc(C)c2c(C)n(-c3ccccc3)nc2c1=O (centres undefined)	-9%	-9	-5	12µM*	3%	u
COc1ccc(NC(=O)CCn2nnc(-c3ccc(C)cc3)n2)cc1OC	6%	-2	-3	u	-23%	4%
CSCCNC(=O)c1ccc(OC2CCN(S(=O)(=O)N(C)C)CC2)cc1	4%	1	x	0%	-15%	-2%
O=C(/C=C/c1ccc(Cl)cc1Cl)NC(=S)Nc1ccccn1	-4%	38*	86*	-11%	0%	155%
COc1ccc(NC(=O)c2cc(-c3ccncc3)nc3ccc(Br)cc23)cc1OC	-1%	-1	30	31%	1%	13µM*
COc1ccc2nc(S(=O)Cc3ncc(C)c(OC)c3C)[nH]c2c1 (centres undefined)	-7%	8	14	3.3µM*	-7%	12µM*
CC(=O)Nc1ccc(SCC(=O)c2ccc(Br)s2)cc1	-37%	21*	37*	57%	-13%	37%
Cc1ccc(NC(=O)c2cc(S(=O)(=O)N3CCOCC3)ccc2F)c(C)c1	-9%	23*	32	u	-8%	-18%
CCOC(=O)c1c(C)n(C)c2ccc(O)c(CN(C)C)c12	-3%	0	-11	19%	u	-7%
CNS(=O)(=O)c1cn(CC(=O)Nc2ccc(F)cc2F)cc1S(=O)(=O)NC	x	x	x	x	-7%	x
Cc1cccc(S(=O)(=O)N2CCCc3ccccc32)c1	-9%	11	-7	0%	38%	-45%
CC(C)(C)c1csc(NC(=O)c2ccc3nccnc3c2)n1	19%	63*	80*	u	0%	-8%
Cc1cccc(/C=N/NC(=O)c2ccc(F)cc2)n1	-8%	20*	40*	32%	1%	u
COc1ccc(N=Nc2ccc(O)c3ncccc23)cc1	17%	5	6	0.52µM*	-14%	0.59µM*
Fc1ccc(Nc2c(-c3c[nH]c4ccccc34)nc3ccccn23)cc1	x	x	x	x	-6%	x
CCC(C)c1ccc(C2C3=C(Nc4nc(N)[nH]c(=O)c42)c2ccccc2C3=O)cc1 (centres undefined)	0%	-2	-1	u	-3%	-17%
COc1ccccc1-c1c(NC(=O)c2ccco2)n(-c2ccccc2)nc(C)c1=O	5%	0	-5	85%	4%	x
CCC(=O)N1CCc2cc(Br)cc(S(=O)(=O)N3CCCC(C(=O)Nc4ccc(C(C)C)cc4)C3)c21 (centres undefined)	x	x	x	x	-4%	x
CC(C)CN(C(=O)c1ccc(-n2cncn2)c([N+](=O)[O-])c1)C1CCS(=O)(=O)C1 (centres undefined)	x	x	x	13%	-2%	-1%
O=C(NCc1ccco1)c1ccc(S(=O)(=O)N2CCCCCC2)cc1	x	x	x	10µM*	-6%	8.3µM*
